The values below come from PubChem BioAssay.

Activity calls are given as the source filed them.

The first test concerns XIP peptide (Xip251-270) binding. Briefly: XIP fragment 251-270 binding compounds – biochemical, small-molecule microarray, fluorescence 635/667 nm, 0.1 µg/mL protein, primary screen (AID 1182). The conditions noted are these: fluorescent protein binding, 635 nm, higher = more signal, called active from +8 up or from −8 down.
As to `O=C(NCC(F)(F)F)[C@@H]1c2ccccc2C(=O)N(Cc2ccc(OC(F)(F)F)cc2)[C@H]1c1ccc(CO)cc1`, the composite z-score was 0.21 (inactive). Same read-out and setting: under `C=CCC(OC(C)=O)[C@@H]1[C@@H](N(Cc2ccc(-c3cccc(C(F)(F)F)c3)o2)C(=O)c2ccc(C)cc2)c2cc(OCCCO)ccc2N1C(=O)c1ccc2ccccc2c1` (some centres undefined) stands 0.579 (inactive); under `C[N+](C)(C)CCCC[C@@H]1NC(=O)[C@H]2C[C@@H](C(=O)NCCCCCCN)[C@@H](c3ccc(O)cc3)N2C1=O`, -0.465 (inactive); under `CCCCCCc1nc(C2CC2)cc2c1[Si](C(C)C)(C(C)C)OC2`, -0.18 (inactive). Same read-out and setting: then `CCOC(=O)c1ccc(NC(=O)O[C@H]2[C@H](OC(=O)Nc3ccc4c(c3)OCO4)[C@@H](OC(=O)Nc3ccc4c(c3)OCO4)[C@@H](OC)O[C@@H]2CO)cc1`, with 1.15 (inactive); and `COC(=O)c1nc2oc1CC[C@@H](CO)NC(=O)N(C)Cc1cnnn1C[C@H](Cc1ccccc1)NC2=O`, with 0.618 (inactive).

In the case of `NC(=O)N1C(=O)C2C(C1=O)C1C=C(CCCO)C2C(c2cccs2)N1Cc1cccc(OC(F)(F)F)c1` (centres undefined), the composite z-score was 1.07 (inactive).

For the compound `[N-]=[N+]=NCc1ccccc1C[C@@]1(C(=O)NCc2ccccc2)N=C(c2ccc(OCCCO)cc2)O[C@@H]1c1ccccc1N=[N+]=[N-]`, the composite z-score was 0.047 (inactive). On the same count and under the same terms, then `CCCNC(=O)[C@@H]1c2ccccc2C(=O)N(C(C)C)[C@H]1c1ccc(CO)cc1`, with 0.251 (inactive). Turning to `O=C1C=C(c2ccccc2)C(=O)c2ccc([C@H]3Oc4ccccc4S(=O)(=O)N4CCC[C@@H]34)cc21`, the composite z-score was -0.668 (inactive).

`O=C1O[C@@H](c2ccccc2)[C@@H](c2ccccc2)N2[C@@H](c3ccccc3OCCO)[C@]3(C(=O)Nc4ccc(C#CCCO)cc43)[C@@H](C(=O)N3CCCCCCC3)[C@H]12`: the composite z-score was 8.49 (active). Consider `CC(C)C(=C=CC[C@H](O)c1ccc(OCCO)cc1)C[C@H](O)c1ccccn1`, for which the composite z-score was -0.0991 (inactive).

On to `COc1cc2c(cc1OC)CN(C(=O)[C@@H]1[C@H]3C(=O)O[C@H](c4ccccc4)[C@H](c4ccccc4)N3[C@H](c3ccc(OCCO)cc3)[C@@]13C(=O)Nc1ccccc13)CC2`, for which the composite z-score is 0.675 (inactive). In the case of `COc1ccc([Si](C)(C)[C@H]2[C@H](CCn3cc([C@H](O)c4ccccc4)nn3)O[C@@]3(C(=O)N(Cc4ccc(N5C(=O)c6cccc7cccc5c67)cc4)c4ccccc43)[C@@H]2C)cc1`, the composite z-score was 0.784 (inactive).

A further test deals with XIP peptide (Xip251-270). Briefly: compounds binding XIP fragment 251-270 – biochemical, small-molecule microarray, fluorescence 635/667 nm, 0.5 µg/mL protein, primary screen (AID 1183). The following applies: fluorescence 635 nm, higher = more signal.
For the compound `N#Cc1ccc(C(O)C2C=CC3C(=O)N(c4ccccc4)C(=O)C3N2Nc2ccccc2)cc1` (centres undefined), the composite z-score is 0.108. On the same count and under the same terms, under `Cc1ccc(S[C@]2(C(=O)NCCCN(C)C)CC(=O)N(C3CCCCC3)[C@@H]2c2ccc(CO)cc2)cc1` stands 0.0388. Still for that read-out and setting: under `CC(CO)N1C(=O)[C@@H]2[C@H]3C(=O)OCC=C[C@H]3OC23C=CCN(C(C)(C)C)C(=O)[C@@H]13` (some centres undefined) stands 0.0576.

In the case of `N#Cc1ccc(NN2C(C(O)c3ccc(F)cc3)C=CC3C(=O)N(c4ccccc4)C(=O)C32)cc1` (centres undefined), the composite z-score amounted to 0.634.

Regarding `COC(=O)c1c(CC[C@@H](CO)NC(=O)N2CCC[C@H]2Cn2cc(Cc3ccccc3)nn2)oc(C(C)=O)c1C(=O)OC`, the composite z-score was determined as 0.889.

In the case of `[N-]=[N+]=Nc1ccccc1[C@@H]1OC(c2ccc(OCCCO)cc2)=N[C@]1(Cc1ccccc1)C(=O)NCC(O)CO` (some centres undefined), the composite z-score was 0.747. As to `COC(=O)[C@@]1(Cc2ccc(OC)cc2)[C@@H]2C(=CC(=O)[C@H]2CC(=O)C(=O)N(C)C)CN1C(=O)c1ccccc1`, the composite z-score worked out at 0.739. With `CO[C@H]1O[C@H](CO)[C@@H](OC(=O)Nc2ccccc2-c2ccccc2)[C@H](OC(=O)Nc2ccc3c(c2)OCO3)[C@H]1OC(=O)Nc1ccc2c(c1)OCO2`, the composite z-score was 0.892.

With `CN1C(=O)C2C=CC(C(O)COCc3ccccc3)N(N(c3ccccc3)c3ccccc3)C2C1=O` (centres undefined), the composite z-score is 0.74. `CN1C(=O)C2C=CC(C(O)c3cccc(O)c3)N(Nc3ccccc3)C2C1=O` (centres undefined): the composite z-score is -0.0631. For the compound `COC(=O)[C@H](Cc1ccccc1)N1CC(/C=C/C2CC2)=C[C@H]1[C@H](O)Cc1ccccc1`, the composite z-score was 0.337. Take `CC=CC(O)C1C=CC2C(=O)N(c3ccccc3)C(=O)C2N1Nc1ccccc1F` (centres undefined): the composite z-score is 0.744. As for `O=C(NCC(F)(F)F)[C@@H]1c2ccccc2C(=O)N(Cc2cc(F)cc(C(F)(F)F)c2)[C@H]1c1ccc(CO)cc1`, the composite z-score is 0.663. Still for that read-out and setting: under `O=C1O[C@@H](c2ccccc2)[C@@H](c2ccccc2)N2[C@@H](c3ccc(O)cc3)[C@]3(C(=O)Nc4ccc(C#CC5(O)CCCCCC5)cc43)[C@@H](C(=O)NC[C@H](O)c3ccccc3)[C@H]12` stands 0.691; under `COCCCNC(=O)[C@@]1(Sc2ccc(C)cc2)CC(=O)N(C2CCCCC2)[C@@H]1c1ccc(CO)cc1`, 0.421. With `C=C(/C(=C/C[C@H](OC(=O)c1ccncc1)c1ccc(CO)o1)c1cc(C(=O)OC)ccc1OC)C(C)C`, the composite z-score came out at 0.554. Turning to `NC(N)=NCCCn1cc(CNC(=O)[C@@H](N)Cc2ccccc2)nn1`, the composite z-score was -1.17.

With `COC(=O)[C@@]1(Cc2ccc(OC)cc2)[C@H]2c3cc(C(=O)N(C)C)n(Cc4ccc(Cl)c(C(F)(F)F)c4)c3C[C@H]2CN1C(=O)c1ccccc1`, the composite z-score was determined as 0.267.

In the case of `C=CC[C@@]1(C(=O)N2CCOCC2)N=C(c2ccc(OCCCO)cc2)O[C@@H]1c1ccccc1CN=[N+]=[N-]`, the composite z-score stood at 0.758. Still for that read-out and setting: then `C[N+](C)(C)CCCCCCNC(=O)[C@H]1C[C@H]2C(=O)NCC(=O)N2[C@H]1c1ccc(O)cc1`, with 0.815.

On to `C=C(/C(=C/C[C@H](OC(C)=O)c1ccccc1OCCO)c1cc(C(=O)OC)ccc1OC)C(C)C`, for which the composite z-score is -0.239. On the same count and under the same terms, then `O=C(NCC(F)(F)F)[C@@H]1c2ccccc2C(=O)N(Cc2ccc(OC(F)(F)F)cc2)[C@H]1c1ccc(CO)cc1`, with 0.235; and `C=CCC(OC(C)=O)[C@@H]1[C@@H](N(Cc2ccc(-c3cccc(C(F)(F)F)c3)o2)C(=O)c2ccc(C)cc2)c2cc(OCCCO)ccc2N1C(=O)c1ccc2ccccc2c1` (some centres undefined), with 0.0901; and `C[N+](C)(C)CCCC[C@@H]1NC(=O)[C@H]2C[C@@H](C(=O)NCCCCCCN)[C@@H](c3ccc(O)cc3)N2C1=O`, with 0.825. Same read-out and setting: then `CCCCCCc1nc(C2CC2)cc2c1[Si](C(C)C)(C(C)C)OC2`, with 0.259; and `CCOC(=O)c1ccc(NC(=O)O[C@H]2[C@H](OC(=O)Nc3ccc4c(c3)OCO4)[C@@H](OC(=O)Nc3ccc4c(c3)OCO4)[C@@H](OC)O[C@@H]2CO)cc1`, with 0.894. On the same count and under the same terms, then `COC(=O)c1nc2oc1CC[C@@H](CO)NC(=O)N(C)Cc1cnnn1C[C@H](Cc1ccccc1)NC2=O`, with 0.944; and `NC(=O)N1C(=O)C2C(C1=O)C1C=C(CCCO)C2C(c2cccs2)N1Cc1cccc(OC(F)(F)F)c1` (centres undefined), with 0.577; and `[N-]=[N+]=NCc1ccccc1C[C@@]1(C(=O)NCc2ccccc2)N=C(c2ccc(OCCCO)cc2)O[C@@H]1c1ccccc1N=[N+]=[N-]`, with 0.558. For the compound `CCCNC(=O)[C@@H]1c2ccccc2C(=O)N(C(C)C)[C@H]1c1ccc(CO)cc1`, the composite z-score was determined as 0.658. Consider `O=C1C=C(c2ccccc2)C(=O)c2ccc([C@H]3Oc4ccccc4S(=O)(=O)N4CCC[C@@H]34)cc21`, for which the composite z-score was 0.468. Still for that read-out and setting: then `O=C1O[C@@H](c2ccccc2)[C@@H](c2ccccc2)N2[C@@H](c3ccccc3OCCO)[C@]3(C(=O)Nc4ccc(C#CCCO)cc43)[C@@H](C(=O)N3CCCCCCC3)[C@H]12`, with 1.02. On to `CC(C)C(=C=CC[C@H](O)c1ccc(OCCO)cc1)C[C@H](O)c1ccccn1`, for which the composite z-score was found to be 0.909. Same read-out and setting: under `COc1cc2c(cc1OC)CN(C(=O)[C@@H]1[C@H]3C(=O)O[C@H](c4ccccc4)[C@H](c4ccccc4)N3[C@H](c3ccc(OCCO)cc3)[C@@]13C(=O)Nc1ccccc13)CC2` stands 0.742; under `COc1ccc([Si](C)(C)[C@H]2[C@H](CCn3cc([C@H](O)c4ccccc4)nn3)O[C@@]3(C(=O)N(Cc4ccc(N5C(=O)c6cccc7cccc5c67)cc4)c4ccccc43)[C@@H]2C)cc1`, 0.199.
